Out of some 150,000 compounds screened, about 540 (0.36%) showed an effect of 50% or more. Only a selection was taken, and strong results are over-represented in it overall.
System: Plasmodium falciparum
Assay: Primary screen in NF54 nanoGlo assay, in single point, at 2uM, 72h; a lower Z score goes with more inhibition
Assay type: functional, Erythrocyte
Conditions: timepoint 72 hour

Structure (SMILES) | % Inhibition [%] | Z score
CN1CCC(N2CCN(Cc3c(Cl)ccc(O)c3Cl)CC2)CC1 | -11 | 1.6
NCCc1cccc(CN2CCC[C@H](CN3CCCCC3)C2)c1 | 3 | -0.52
O=C(NCc1ccc(N2CCNCC2)c(F)c1)c1ccc(-c2noc(C(F)(F)F)n2)cc1 | 67 | -11.53
O[C@H]1CCN(Cc2cccc(NCc3cn4ccnc4s3)c2)C1 | 52 | -7.83
OC1CCN(Cc2cccc(NCc3cccc(OCCn4ccnc4)c3)c2)CC1 | -3 | 0.55
CCNc1nc(C)cc(Nc2ccc(NC(=O)Nc3ccc(F)cc3F)cc2)n1 | 96 | -20.77
CCNc1cc(C)nc(NCCNC(=O)Nc2cc(F)cc(F)c2)n1 | 79 | -17.07
CCNc1cc(C)nc(NCCNC(=O)c2cc(-n3cccn3)nc(C)n2)n1 | -1 | 0.15
CN(C)Cc1ccccc1NC(=O)c1cccc2c(=O)c3ccccc3[nH]c12 | -2 | 0.38
NS(=O)(=O)Cc1cccc(NC(=O)c2cc(F)cc3c(=O)c4cccc(F)c4[nH]c23)c1 | -8 | 1.68
COc1cc2nc(N3CCC(CN4CCN(C)CC4)CC3)cc(C)c2cc1OC | -2 | 0.44
COc1cc2nc(NCC3(N4CCN(C)CC4)CCCC3)cc(C)c2cc1OC | 55 | -8.35
CC(C)CCOc1ccc2[nH]c(-c3cc(N4CCC[C@@H]4CS(C)(=O)=O)ccn3)cc2c1 | 97 | -20.97
CCOc1cc2nccc(N3C[C@H]4CN(C)C[C@H]4C3)c2cc1OCC | 99 | -21.22
O=C1c2cccc3cccc(c23)C(=O)N1CCc1nc2ccccc2s1 | -1 | 0.09
COCC(O)CN1CCC(NC2CCCNc3ccccc32)CC1 (stereo unspecified) | -7 | 1.28
O=C(c1cc(-c2ccccc2)[nH]n1)N1CCC(c2nc3cc(C(F)(F)F)ccc3s2)CC1 | 3 | -0.4
O[C@H]1CCN(Cc2ccccc2CNc2cccc(-n3ccnc3)n2)C1 | 94 | -14.28
O[C@@H]1CCCCC[C@H]1Nc1cccc(-n2ccnc2)n1 | -11 | 1.62
CCN1CCC[C@H](Nc2cccc(-n3ccnc3)n2)C1 | 46 | -6.91
CCn1nc(C(C)C)cc1C(=O)Nc1ccc(CC(=O)NC2CC2)cc1 | 3 | -0.75
Cc1cc(=O)[nH]c(-n2nc(C)cc2NC(=O)C(=O)N2CCC[C@H](C)C2)n1 | 4 | -0.54

Structure (SMILES) | % Inhibition [%] | Z score
Cc1cc(=O)[nH]c(-n2nc(C)cc2NC(=O)[C@H](C)n2nc3c(cc2=O)CCC3)n1 | -7 | 1.4
COC(=O)c1cn(CCNc2ccnc3cc(Cl)ccc23)cc2c(O)nnc1-2 | 97 | -19.19
Nc1cc(N2CCC(N3CCc4ccccc4C3)CC2)nc(N2CCOCC2)n1 | 5 | -0.91
Nc1cc(N2CCC(c3nc4cc(F)ccc4[nH]3)CC2)nc(N2CCOCC2)n1 | 52 | -10.32
Cc1cc(NC[C@H](O)COc2ccc(F)cc2)nc2ccccc12 | 68 | -11.87
Cn1nnc(C(=O)N2CCCCC23CCCCCC3)n1 | 64 | -13.81
CCN1C[C@H](Nc2nc(C)nc3sccc23)[C@@H](OC)C1 | 99 | -21.25
CN(C)C1CCN(CCN[C@H]2CCc3ccc(F)cc32)CC1 | 87 | -15.32
COc1ccc(C(O)CNC2CCc3ccc(F)cc32)cc1 (stereo unspecified) | 0 | 0.04
Cc1cnccc1NCCNc1nc(C(C)(C)C)nc2c1cnn2C | 20 | -3.05
Cc1cc(=O)n(CCN2CCN(C(=O)c3ccc[nH]3)CC2)c(=O)[nH]1 | -9 | 1.92
COc1ccc2cc(-c3cc(N)ccn3)[nH]c2c1 | 54 | -11.7
Cc1cc(NCCCN2CCC(C(=O)O)CC2)nc2ccccc12 | -15 | 2.33
NC(=O)[C@H]1CCCN(CCCNc2cc(C(F)(F)F)nc(N3CCCC3)n2)C1 | -5 | 0.88
COc1ccc2c(C)cc(NCCCN3CCC[C@H](C(N)=O)C3)nc2c1 | 57 | -8.7
c1ccc(CN2CCC(CCNC[C@@H]3CCCN4CCCC[C@H]34)CC2)cc1 | 57 | -10.03
c1ccc2c(CNCCC3CCN(c4ccncc4)CC3)csc2c1 | 80 | -17.16
CN1CCN(CC[C@H]2CCCCN2Cc2cnn(-c3ccc(F)cc3)c2)CC1 | 3 | -0.51
CCN1CCN(c2ccccc2CNCCC2CCN(C)CC2)CC1 | 27 | -4.06
Fc1ccc2c(CCNCc3cnn(-c4ccccc4)c3)c[nH]c2c1 | -3 | 0.71
Fc1ccc(-n2cc(CNCCC3CCN(c4ccncc4)CC3)cn2)cc1 | 91 | -15.93

Reference: ChEMBL document CHEMBL5308541, “MAIP: An Open-Source Tool to Enrich High-Throughput Screening Output and Identify Novel, Druglike Molecules with Antimalarial Activity” (ACS Med Chem Lett, 2023)
